Assay results: PubChem BioAssay AID435005 (Broad Institute, 2010)
The whole screen tested about 300,000 compounds, of which about 2,400 (0.8%) were called active. The sample holds actives, similar compounds and a random draw of the others, so the mix is not that of the screen.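 The calls were made as follows: active = Every replicate reaches about 75%, or at least half do and their mean reaches it too (limit read from the data); inconclusive = At least half of replicates reach the limit but their mean does not; inactive = Under half of replicates reach the limit.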

Assay: inhibitors of cytokine-induced beta cell apoptosis, primary screen, luminescence (AID 435005);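 also: 0% = cytokine-treated negative control wells and 100% = positive control rescue; higher means more ATP so stronger rescue from cytokine killing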
Details: INS-1E cytokine-induced death, ATP luminescence, 48 h; active compounds read high; percent of positive-control rescue, neutral wells zero; concentration not given here

Compound | protection from apoptosis
COc1ccc(C(=O)NCC(=O)N/N=C/c2ccc([N+](=O)[O-])s2)cc1OC | 91.3% (active)
NS(=O)(=O)c1ccc(CNC(=S)NC(=O)c2ccco2)cc1 | 2.51% (inactive)
C=CC(COCc1ccccc1)N(CC(=O)OC)S(=O)(=O)c1cc(Br)ccc1OC (stereo not drawn) | 1.07% (inactive)
Cc1nc(Cl)cc(N/N=C/c2ccccc2)n1 | 0.482% (inactive)
Cc1ccc(CNC(=O)COc2ccc(S(=O)(=O)NC(C)C)cc2)cc1 | -8.98% (inactive)
CC1CCCCC1NCC(=O)Nc1ccccc1C(=O)Nc1ccccc1 (stereo not drawn) | 4.75% (inactive)
Oc1c(CN2CCCC2)cc(COCc2ccccc2)c2cccnc12 | 73% (inactive)
O=Cc1cn(Cc2ccccc2)nc1-c1cccnc1 | 0.63% (inactive)
CC(C)(C)OC(=O)NNc1c2ccccc2nc2ccccc12 | 24.9% (inactive)
Cc1nc2ccc(NC(=O)c3cccc(S(=O)(=O)N4CCOCC4)c3)cc2s1 | -1.06% (inactive)
NC(=O)CSc1c[nH]c2ccccc12 | 0.633% (inactive)
COc1ccc(S(=O)(=O)N2CCOCC2)cc1NC(=O)CSc1nnc(NC2CC2)s1 | 0.467% (inactive)
COc1ccc(N(C(=O)c2cccnc2)S(=O)(=O)c2ccc(OC)c(OC)c2)cc1 | -3.31% (inactive)
COc1ccc(NC(=O)CN(C)C(=O)c2cc(C3CC3)nn2-c2ccccc2)cc1 | -6.53% (inactive)
O=C(NC1CCCC1)C(=O)c1c[nH]c2ccccc12 | -2.17% (inactive)
Cc1cc2nc(-c3ccc(NC(=O)c4cccnc4)cc3)oc2cc1C | 104% (active)
CCN(CC)CCOc1ccc2c(c1)C(=NNC(=O)c1ccccn1)c1cc(OCCN(CC)CC)ccc1-2 | 107% (active)
COCCCNC(=O)CC1C[C@H](C(=O)N2CCCCC2)[C@@]2(CCc3ccccc3)c3[nH]c4ccccc4c3CCN2C1=O (stereo partly drawn) | -3.93% (inactive)
CN(C)CCCN(C(=O)c1ccc(S(=O)(=O)N2CCCc3ccccc32)cc1)c1nc2ccc(F)cc2s1 | -11.6% (inactive)
Oc1cccc(/C=N/Nc2ccc(Cl)nn2)c1O | 107% (active)
O=C(/C=C/c1cccc([N+](=O)[O-])c1)N1CCN(Cc2ccccc2)CC1 | -1.33% (inactive)
O=C(Nc1cccc(S(=O)(=O)NC2=NCCC2)c1)c1ccc(F)cc1F | -5.38% (inactive)

Compound | protection from apoptosis
CCc1ccc(-c2nn(-c3ccccc3)cc2CSC(=N)N)cc1 | 89.4% (active)
COc1cc2cc(C(=O)N/N=C/c3cccc(OC)c3OC)[nH]c2cc1OC | 0.139% (inactive)
CCS(=O)(=O)c1ccc2oc(SCC(=O)N3c4ccccc4CC3C)nc2c1 (stereo not drawn) | -3.73% (inactive)
COc1ccc2nc3n(c(=O)c2c1)-c1ccc(Cl)cc1C(=O)NC3Cc1ccccc1 (stereo not drawn) | 5.15% (inactive)
CC(C)CC(=O)N1CCN(Cc2cccc(Cl)c2)CC1 | 3.65% (inactive)
C#CCOCCOCCOCCNc1nc(N2CCN(C(=O)C([C@@H](C)O)n3cc([C@@H](N)CCCCN)nn3)CC2)nc(N2CCN(C(=O)[C@H](CCCCN)n3cc(CN)nn3)CC2)n1 (stereo partly drawn) | 0.272% (inactive)
CC(Sc1nnc(C2CC2)n1C1CC1)C(=O)Nc1ccc(C(N)=O)cc1 (stereo not drawn) | -0.98% (inactive)
O=C(CN1C(=O)NC2(CCCCCC2)C1=O)NCc1ccc(F)cc1 | -3.82% (inactive)
C/C(=N\NC(=O)Cc1ccc(Br)cc1)c1cccnc1 | -3.84% (inactive)
COc1ccc(S(=O)(=O)Nc2cccc3c2O[C@H](CN(C)S(=O)(=O)c2ccc(OC)cc2)[C@@H](C)CN([C@H](C)CO)C3=O)cc1 | -7.76% (inactive)
COc1ccccc1/C=N/Nc1nc(C)c(C(C)=O)s1 | 1.33% (inactive)
O=S(=O)(c1ccc(SCc2ccccc2)nc1)N1CCCCCC1 | -5.69% (inactive)
Cc1cc(C)n(-c2c(F)c(F)c(COC(=O)c3ccccc3)c(F)c2F)n1 | 3.67% (inactive)
C/C(=N\NC(=O)c1ccccc1C)c1ccc(N2CCOCC2)cc1 | -16.8% (inactive)
COc1ccc(S(=O)(=O)N2CCN(CC(=O)N3CCOCC3)CC2)cc1OC | -2.22% (inactive)
CC(C)n1cnc2c(NCc3ccccc3)cc(N[C@@H](CO)Cc3ccccc3)cc21 | 135% (active)
Oc1ccc(CN2CCN(c3ncccn3)CC2)cc1 | -1.21% (inactive)
O=C(/C=C/c1ccc([N+](=O)[O-])o1)NNC(=O)c1ccc(F)cc1 | 93.8% (active)
Cc1ccc(C(=O)NCCNC(=O)c2cnccn2)cc1 | -7.48% (inactive)
COc1ccc(CCNC(=O)CSc2nnc(CNC(=O)c3cccs3)o2)cc1OC | -5.35% (inactive)
O=C(Nc1ccccc1Cl)/C(Cl)=C(\Cl)S(=O)c1ccccc1 (stereo not drawn) | 123% (active)
CC(C#N)OC(=O)c1cccnc1SCC(=O)Nc1ccc2c(c1)OCO2 (stereo not drawn) | 3.24% (inactive)

Compound | protection from apoptosis
Cc1nn(-c2ccccc2)c(C)c1NC(=O)COc1ccc(Cl)cc1Cl | 0.164% (inactive)
CCN(C[C@H]1N[C@@](CC)(C(=O)OC)[C@H]2C(=O)N(Cc3ccccc3)C(=O)[C@@H]12)S(=O)(=O)c1ccc(C(F)(F)F)cc1 | 13.9% (inactive)
COc1ccc(S(=O)(=O)N2CCCCC2)cc1NC(=O)COc1ccccc1 | 3.1% (inactive)
CSc1ccc(NC(=O)/C=C/C(=O)O)cc1 | -4.41% (inactive)
CCc1ccc(OCC2c3cc(OC)c(OC)cc3CCN2C(C)=O)cc1 (stereo not drawn) | -2.37% (inactive)
COc1cc(NC(=O)COC(=O)c2cc(S(=O)(=O)N3CCOCC3)ccc2F)cc(OC)c1 | -2.85% (inactive)
S=c1[nH]nc(NCCc2ccccc2)s1 | -4.61% (inactive)
CCN(CC)c1ccc(/C=N/NC(=O)c2cnccn2)c(O)c1 | 101% (active)
Cc1cccc(-c2nc(Nc3ccc(O)cc3)c3ccccc3n2)c1 | -3.47% (inactive)
CN(Cc1ccc(CNC[C@H]2O[C@@H](n3cnc4c(N)ncnc43)[C@H](O)[C@@H]2O)o1)S(C)(=O)=O | -10.1% (inactive)
O=C(COC(=O)Cc1ccc([N+](=O)[O-])cc1)NC1CCCCCC1 | -5.89% (inactive)
O=C(Nc1cn(-c2ccccc2)nc1-c1ccccc1)c1ccccc1 | 2.47% (inactive)
COCCN(Cc1ccccc1)C(=O)Cc1ccc(S(=O)(=O)N2CCOCC2)s1 | -6.29% (inactive)
CN1CCN(c2nc3c(c(=O)[nH]c(=O)n3C)n2Cc2cccc3ccccc23)CC1 | 2.14% (inactive)
CC(C)(C)C(=O)Nc1ccc(C(=O)N/N=C/c2ccccc2OC(=O)c2ccc(Cl)cc2Cl)cc1 | 87.8% (active)
Cc1ccc(Oc2nc(-c3ccccn3)nc3ccccc23)cc1 | 101% (active)
COC(=O)c1ccccc1NC(=S)NC(=O)c1ccccc1F | 1.17% (inactive)
COc1ccc(/C=N/Nc2cc(N3CCOCC3)nc(C)n2)c(OC)c1 | -0.288% (inactive)
O=C(N/N=C/c1ccc([N+](=O)[O-])o1)c1cn(-c2ccccc2)nc1-c1ccc(F)cc1 | -1.79% (inactive)
Cc1ccc(/C=C/C(=O)OCC(=O)NCc2ccc(Cl)cc2)o1 | 0.631% (inactive)
Cc1cc(C)cc(OCC(=O)Nc2ccc(N3CCOCC3)cc2N2CCOCC2)c1 | 1.95% (inactive)
C/C(=N\NC(=O)c1ccccc1F)c1ccccn1 | 92% (active)

Compound | protection from apoptosis
Cc1ccc(C)c(NS(=O)(=O)c2ccc(OCC(=O)NCc3cccnc3)cc2)c1 | 99.2% (active)
Cc1cc(NS(=O)(=O)c2ccc(NC(=O)c3cccnc3)cc2)nc(C)n1 | -3.28% (inactive)
Cc1ccc(NC(=O)Cn2cnc3c(OCc4ccccc4)ncnc32)cc1C | -4.68% (inactive)
O=C(CSc1nc2ccccc2c(=O)n1Cc1ccc(F)cc1)NCC1CCCO1 (stereo not drawn) | -5.32% (inactive)
CC(C)(C)Nc1nc(-c2ccccn2)nc2ccccc12 | 118% (active)
C=CCC[C@@H](Cc1ccc(F)cc1)C(=O)OC[C@@H](C)NC(=O)[C@H](CC=C)CC(=O)N(CCO)Cc1ccccc1 | -3.2% (inactive)
CC(C)OCCCNc1ncnc2c1[nH]c1ccc(F)cc12 | 104% (active)
O=C1NC(Cc2ccc(O)cc2)c2nc3ccc(Cl)cc3c(=O)n2-c2ccccc21 (stereo not drawn) | -3.47% (inactive)
CCCCNc1c(-c2ccc(OC)c(Sc3ccc(OC)cc3)c2)nc2ccc(Cl)cn12 | 16.9% (inactive)
CCOc1ccc(NC(=O)c2ccccc2NS(C)(=O)=O)cc1 | 0.287% (inactive)
Cc1ccc(-n2nc3cc(C)c(NC(=O)c4cccnc4)cc3n2)cc1 | -1.41% (inactive)
CN(c1ccccc1)S(=O)(=O)c1ccc(C(=O)N2CCN(c3ccccc3Cl)CC2)cc1 | 3.55% (inactive)
C=CC[C@@H](CC(=O)N[C@H](CO)Cc1ccccc1)C(=O)N[C@@H](COC(=O)[C@@H](CC=C)Cc1ccc(F)cc1)Cc1c[nH]c2ccccc12 | 2.3% (inactive)
Oc1ccccc1CN1CCN(C(c2ccccc2)c2ccccc2)CC1 | 0.217% (inactive)
CCn1c(/C=C/c2ccc([N+](=O)[O-])o2)nc2ccccc2c1=O | 104% (active)
CCNc1nc(-c2cc3ccccc3o2)cs1 | -12.4% (inactive)
Cc1onc(-c2c(F)cccc2Cl)c1C(=O)OCC(=O)N1C(C)CCCC1C (stereo not drawn) | 1.7% (inactive)
C/C(N)=C(/C#N)C(=O)COC(=O)c1cc(-c2ccc(C)cc2)nc2ccccc12 | 80.7% (active)
O=C(CC1SCCNC1=O)Nc1ccc(Cl)c(Cl)c1 (stereo not drawn) | 0.331% (inactive)
COc1ccccc1-c1nnc2n1N=C(c1ccc(OC(F)F)c(OCC3CC3)c1)CS2 | 14.1% (inactive)
Nc1nonc1-n1nnc(C(=O)N/N=C/c2cc(Br)ccc2O)c1CSC1=NCCS1 | 86.6% (active)
O=C(CSc1ccccc1)Nc1cccc(S(=O)(=O)N2CCCCC2)c1 | -5.41% (inactive)
